Reference: PubChem BioAssay (EPA / NIEHS)
Records with an inconclusive call do not appear. Activity calls are given as the source filed them. The calls were made as follows: active = hit-call score of the fitted dose curve at least 0.9, where 1 is the maximum; inconclusive = response in the unintended direction; inactive = score below 0.9.

Experiment: Tanguay_ZF_120hpf_AXIS_legacy: (Legacy) Oregon State University Tanguay Lab 120 Hour Post-fertilization zebrafish Assay for Body Axis Malformation (AID 2283635);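 as to AC50: potency for an increased fraction of larvae scored with body axis malformation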
Method in brief: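 Binary scoring of axis defects at 120 hpf under brightfield, fitted positive versus DMSO. Tropical 5D embryos, chorion removed by pronase at 4 hpf, were singly exposed in sealed, dark plates at 28C from 6 hpf; DMSO 0.64% final.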

| Structure (SMILES) | outcome | AC50 |
| --- | --- | --- |
| CCCCCCC(=O)O | inactive |  |
| CCCCCCCCCCCCc1ccccc1S(=O)(=O)O | inactive |  |
| COCC(C)O (stereo unspecified) | inactive |  |
| O=C(O)c1ccccc1C(c1ccc(O)cc1)c1ccc(O)cc1 | inactive |  |
| CCCCCCCCOC(=O)CCCCCCCCC(=O)OCCCCCCCC | inactive |  |
| CCc1nn(C2CCCCC2)c2cc(C3(C#N)CCC(C(=O)O)CC3)ccc12 (stereo unspecified) |  | 384 nM (active) |
| C[C@@H]1C[C@H]2[C@@H]3CCC4=CC(=O)C=C[C@]4(C)[C@@]3(F)[C@@H](O)C[C@]2(C)[C@@]1(O)C(=O)COP(=O)(O)O | inactive |  |
| NC(=O)N1C(=O)C(C(=O)c2cc(Cl)cs2)c2cc(F)c(Cl)cc21 (stereo unspecified) | inactive |  |
| OCCC(F)(F)C(F)(F)C(F)(F)C(F)(F)C(F)(F)C(F)(F)C(F)(F)C(F)(F)F | inactive |  |
| CN1CCN(c2ccccc2/C=C2\SCCN(c3ccc(Cl)c(Cl)c3)C2=O)CC1 | inactive |  |
| OC1CCCCC1 | inactive |  |
| CCCCOCCO | inactive |  |
| NC(=O)N(O)[C@@H]1C=C[C@H](Oc2cccc(Oc3ccc(F)cc3)c2)C1 | inactive |  |
| Cc1cc(C)c(O)c(C)c1 | inactive |  |
| CCN(CC)CCNc1ccc(CNC=O)c2sc3ccc(OC)cc3c(=O)c12 | inactive |  |
| COc1ccc([N+](=O)[O-])cc1N | inactive |  |
| Cc1cc(CCN2CCN(c3nsc4ccccc34)CC2)cc2c1NC(=O)CC2(C)C |  | 5380 nM (active) |
| CCCCCCCCCCCCCCCS(=O)(=O)Oc1ccccc1 | inactive |  |
| CCCCC(CC)COC(=O)CCCCC(=O)OCc1ccccc1 (stereo unspecified) | inactive |  |
| c1ccc2c(c1)Cc1ccccc1-2 | inactive |  |
| CC[C@H](C)[C@@H](C(=O)O)n1sc2ccccc2c1=O | inactive |  |
| O=C(OCCOCCOC(=O)c1ccccc1)c1ccccc1 | inactive |  |
| CC(O)CO (stereo unspecified) | inactive |  |
| CCC(C)(C)C1CCC(O)CC1 (stereo unspecified) | inactive |  |
| CN1CCC[C@H]1c1cccnc1 | inactive |  |

Experiment: Tanguay_ZF_120hpf_EYE_legacy: (Legacy) Oregon State University Tanguay Lab 120 Hour Post-fertilization zebrafish Assay for Eye Malformation (AID 2283636);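 also: binary presence or absence of eye malformation scored by brightfield in 120 hpf larvae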
Method in brief: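 Dechorionated Tropical 5D zebrafish embryos, one per well from 6 hpf, static exposure to 120 hpf at 28C, 0.64% DMSO. Eye malformation scored present/absent by brightfield; dead embryos not scored.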

| Structure (SMILES) | outcome | AC50 |
| --- | --- | --- |
| CCCCCCCCCCCCc1ccccc1S(=O)(=O)O | inactive |  |
| COCC(C)O (stereo unspecified) | inactive |  |
| CC(C)CCCCCCOC(=O)CCCCC(=O)OCCCCCCC(C)C | inactive |  |
| O=C(O)c1ccccc1C(c1ccc(O)cc1)c1ccc(O)cc1 | inactive |  |
| CCCCCCCCOC(=O)CCCCCCCCC(=O)OCCCCCCCC | inactive |  |
| CCc1nn(C2CCCCC2)c2cc(C3(C#N)CCC(C(=O)O)CC3)ccc12 (stereo unspecified) |  | 377 nM (active) |
| C[C@@H]1C[C@H]2[C@@H]3CCC4=CC(=O)C=C[C@]4(C)[C@@]3(F)[C@@H](O)C[C@]2(C)[C@@]1(O)C(=O)COP(=O)(O)O | inactive |  |
| CC1=C(/C=C/C(C)=C/C=C/C(C)=C/C(=O)O)C(C)(C)CCC1 |  | 99.9 nM (active) |
| NC(=O)N1C(=O)C(C(=O)c2cc(Cl)cs2)c2cc(F)c(Cl)cc21 (stereo unspecified) | inactive |  |
| CN1CCN(c2ccccc2/C=C2\SCCN(c3ccc(Cl)c(Cl)c3)C2=O)CC1 | inactive |  |
| OC1CCCCC1 | inactive |  |
| CCCCOCCO | inactive |  |
| NC(=O)N(O)[C@@H]1C=C[C@H](Oc2cccc(Oc3ccc(F)cc3)c2)C1 | inactive |  |
| CC(=O)NC1(c2cccc(F)c2)CCN(CC[C@@]2(c3ccc(Cl)c(Cl)c3)CN(c3ccccc3)C(=O)CO2)CC1 | inactive |  |
| CCN(CC)CCNc1ccc(CNC=O)c2sc3ccc(OC)cc3c(=O)c12 | inactive |  |
| COc1ccc([N+](=O)[O-])cc1N | inactive |  |
| Cc1cc(CCN2CCN(c3nsc4ccccc34)CC2)cc2c1NC(=O)CC2(C)C |  | 3050 nM (active) |
| CCCCC(CC)COC(=O)CCCCC(=O)OCc1ccccc1 (stereo unspecified) | inactive |  |
| c1ccc2c(c1)Cc1ccccc1-2 | inactive |  |
| CC[C@H](C)[C@@H](C(=O)O)n1sc2ccccc2c1=O | inactive |  |
| O=C(OCCOCCOC(=O)c1ccccc1)c1ccccc1 | inactive |  |
| CC(O)CO (stereo unspecified) | inactive |  |
| CCC(C)(C)C1CCC(O)CC1 (stereo unspecified) | inactive |  |
| CN1CCC[C@H]1c1cccnc1 | inactive |  |

Experiment: Tanguay_ZF_120hpf_SNOU_legacy: (Legacy) Oregon State University Tanguay Lab 120 Hour Post-fertilization zebrafish Assay for Snout Malformation (AID 2283637)
Method in brief: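 Dechorionated tropical 5D wild-type zebrafish embryos exposed statically from 6 to 120 hpf at 28C, one per well, in 0.64% DMSO. Snout malformation scored as present/absent by brightfield at 120 hpf; dead embryos not scored.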

| Structure (SMILES) | outcome | AC50 |
| --- | --- | --- |
| CCCCCCC(=O)O | inactive |  |
| CCCCCCCCCCCCc1ccccc1S(=O)(=O)O | inactive |  |
| COCC(C)O (stereo unspecified) | inactive |  |
| CC(C)CCCCCCOC(=O)CCCCC(=O)OCCCCCCC(C)C | inactive |  |
| O=C(O)c1ccccc1C(c1ccc(O)cc1)c1ccc(O)cc1 | inactive |  |
| CCCCCCCCOC(=O)CCCCCCCCC(=O)OCCCCCCCC | inactive |  |
| CCc1nn(C2CCCCC2)c2cc(C3(C#N)CCC(C(=O)O)CC3)ccc12 (stereo unspecified) |  | 344 nM (active) |
| C[C@@H]1C[C@H]2[C@@H]3CCC4=CC(=O)C=C[C@]4(C)[C@@]3(F)[C@@H](O)C[C@]2(C)[C@@]1(O)C(=O)COP(=O)(O)O | inactive |  |
| CC1=C(/C=C/C(C)=C/C=C/C(C)=C/C(=O)O)C(C)(C)CCC1 |  | 183 nM (active) |
| NC(=O)N1C(=O)C(C(=O)c2cc(Cl)cs2)c2cc(F)c(Cl)cc21 (stereo unspecified) | inactive |  |
| OCCC(F)(F)C(F)(F)C(F)(F)C(F)(F)C(F)(F)C(F)(F)C(F)(F)C(F)(F)F | inactive |  |
| CN1CCN(c2ccccc2/C=C2\SCCN(c3ccc(Cl)c(Cl)c3)C2=O)CC1 | inactive |  |
| OC1CCCCC1 | inactive |  |
| CCCCOCCO | inactive |  |
| NC(=O)N(O)[C@@H]1C=C[C@H](Oc2cccc(Oc3ccc(F)cc3)c2)C1 | inactive |  |
| CC(=O)NC1(c2cccc(F)c2)CCN(CC[C@@]2(c3ccc(Cl)c(Cl)c3)CN(c3ccccc3)C(=O)CO2)CC1 | inactive |  |
| Cc1cc(C)c(O)c(C)c1 | inactive |  |
| COc1ccc([N+](=O)[O-])cc1N | inactive |  |
| Cc1cc(CCN2CCN(c3nsc4ccccc34)CC2)cc2c1NC(=O)CC2(C)C |  | 3180 nM (active) |
| CCCCCCCCCCCCCCCS(=O)(=O)Oc1ccccc1 | inactive |  |
| CCCCC(CC)COC(=O)CCCCC(=O)OCc1ccccc1 (stereo unspecified) | inactive |  |
| c1ccc2c(c1)Cc1ccccc1-2 | inactive |  |
| CC[C@H](C)[C@@H](C(=O)O)n1sc2ccccc2c1=O | inactive |  |
| O=C(OCCOCCOC(=O)c1ccccc1)c1ccccc1 | inactive |  |
| CC(O)CO (stereo unspecified) | inactive |  |
| CCC(C)(C)C1CCC(O)CC1 (stereo unspecified) | inactive |  |
| CN1CCC[C@H]1c1cccnc1 | inactive |  |
